This note sets out measurements from ChEMBL document CHEMBL3988442, “University of Dundee, Small-Polar-MMV Screening Library” (2021).

Parameters in all cases: scale not given: direction of the effect not stated beside the values
Assay [1] addresses Protein translocase subunit SecA (Escherichia coli (strain K12)) (UniProt P10408). In words: Assay to Identify E. coli SecA ATPase Inhibitors. Type of assay: functional. The note with it: 30 µM.
Assay [2] addresses T1, Ubiquitin-activating enzyme e1, putative (Leishmania donovani (strain BPK282A1)) (UniProt E9BSI1).
T1 sequence (whole entry): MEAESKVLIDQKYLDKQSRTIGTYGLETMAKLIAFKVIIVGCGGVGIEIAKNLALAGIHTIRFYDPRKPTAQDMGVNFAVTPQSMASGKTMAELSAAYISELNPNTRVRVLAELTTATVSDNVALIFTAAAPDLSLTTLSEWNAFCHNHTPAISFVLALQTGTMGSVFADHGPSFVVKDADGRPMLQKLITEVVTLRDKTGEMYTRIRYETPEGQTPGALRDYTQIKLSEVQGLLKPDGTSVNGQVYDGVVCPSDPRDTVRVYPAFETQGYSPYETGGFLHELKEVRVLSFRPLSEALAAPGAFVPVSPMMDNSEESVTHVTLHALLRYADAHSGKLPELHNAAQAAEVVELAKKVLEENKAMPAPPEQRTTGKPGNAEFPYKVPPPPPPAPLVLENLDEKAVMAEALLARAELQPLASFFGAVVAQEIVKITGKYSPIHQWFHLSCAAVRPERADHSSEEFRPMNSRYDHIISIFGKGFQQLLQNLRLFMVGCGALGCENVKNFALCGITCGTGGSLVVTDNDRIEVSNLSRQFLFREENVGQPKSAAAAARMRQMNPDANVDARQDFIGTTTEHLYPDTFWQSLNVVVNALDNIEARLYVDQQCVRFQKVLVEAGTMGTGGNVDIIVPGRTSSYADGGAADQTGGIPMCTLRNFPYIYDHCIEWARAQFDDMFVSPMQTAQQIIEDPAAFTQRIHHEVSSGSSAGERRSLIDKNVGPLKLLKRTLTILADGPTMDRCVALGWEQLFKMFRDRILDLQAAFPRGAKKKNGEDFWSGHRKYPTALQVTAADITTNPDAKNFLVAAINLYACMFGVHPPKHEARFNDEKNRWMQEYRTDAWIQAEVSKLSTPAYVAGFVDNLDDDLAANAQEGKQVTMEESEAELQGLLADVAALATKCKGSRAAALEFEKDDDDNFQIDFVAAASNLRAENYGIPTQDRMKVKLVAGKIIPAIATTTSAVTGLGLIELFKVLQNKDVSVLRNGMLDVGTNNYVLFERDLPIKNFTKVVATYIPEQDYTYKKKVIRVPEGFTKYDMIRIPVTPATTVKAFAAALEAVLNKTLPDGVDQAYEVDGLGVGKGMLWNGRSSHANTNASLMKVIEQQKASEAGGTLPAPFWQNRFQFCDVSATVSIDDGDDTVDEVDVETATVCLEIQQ
In words: Leishmania donovani Ubiquitin Activating Enzyme (LdE1). The class given is functional. Particulars: 30 µM.

Assay [3] deals with AMP-activated protein kinase, AMPK (Homo sapiens) (UniProt P54646+O43741+P54619+Q9UGJ0+Q9Y478+Q13131+Q9UGI9). In words: AMP-dependent Kinase enzyme assay. An in vitro enzyme assay that detects ADP turnover that is directly proportional to AMPK activity. This uses naive AMPK that is activated during the assay with MK-8722. Type of assay: functional. Particulars: 30 µM.
The target of assay [4] is Sialic acid-binding Ig-like lectin 9 (Homo sapiens) (UniProt Q9Y336). The experiment in a line: Hs-Siglec9 ALPHAscreen SOP 20170721. Particulars: 10 µM. A general note: In Alpha technology, singlet oxygen from a donor bead excites a nearby acceptor bead.
Sequence of Sialic acid-binding Ig-like lectin 9 (Homo sapiens) (Q9Y336 whole entry): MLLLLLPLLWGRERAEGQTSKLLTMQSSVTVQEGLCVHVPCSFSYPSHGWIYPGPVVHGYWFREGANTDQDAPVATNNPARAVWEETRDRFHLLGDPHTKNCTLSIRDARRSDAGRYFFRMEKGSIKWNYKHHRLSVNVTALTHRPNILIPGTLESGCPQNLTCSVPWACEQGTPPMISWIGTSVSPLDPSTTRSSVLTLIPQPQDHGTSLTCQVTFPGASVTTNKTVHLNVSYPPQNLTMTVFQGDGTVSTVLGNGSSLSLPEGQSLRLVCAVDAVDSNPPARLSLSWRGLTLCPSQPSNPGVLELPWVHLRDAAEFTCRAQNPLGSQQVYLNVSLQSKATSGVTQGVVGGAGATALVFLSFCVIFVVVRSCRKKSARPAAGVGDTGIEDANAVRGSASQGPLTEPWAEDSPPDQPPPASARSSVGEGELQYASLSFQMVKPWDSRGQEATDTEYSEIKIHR
Assay [5] relates to Trypanosoma cruzi. The experiment in a line: Trypanosoma cruzi phosphomannomutase and mannose-1-phosphate guanylyltransferase assay. Type of assay: functional. Particulars: 10 µM.
Assay [6] concerns the target T2, Arginase-2, mitochondrial (Homo sapiens) (UniProt P78540).
T2 sequence (whole entry): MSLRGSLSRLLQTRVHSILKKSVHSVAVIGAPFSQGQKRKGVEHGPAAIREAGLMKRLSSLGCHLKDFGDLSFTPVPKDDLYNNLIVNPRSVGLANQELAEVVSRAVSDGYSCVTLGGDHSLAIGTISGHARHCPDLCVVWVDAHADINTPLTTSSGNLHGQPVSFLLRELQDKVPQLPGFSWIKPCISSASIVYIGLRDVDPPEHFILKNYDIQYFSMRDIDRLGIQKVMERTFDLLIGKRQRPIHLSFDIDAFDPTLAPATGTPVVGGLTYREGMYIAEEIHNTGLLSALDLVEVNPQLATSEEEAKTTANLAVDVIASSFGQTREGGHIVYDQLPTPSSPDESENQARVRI
In words: in vitro enzyme assay to detect the production of urea directly proportional to the activity of Arginase II. Also: in the data most compounds retested in dose-response had high values. Type of assay: functional. Particulars: 33.3 µM.

Assay [7] deals with T3, Proteasome subunit beta (Trypanosoma cruzi) (UniProt O96673).
T3 sequence (whole entry): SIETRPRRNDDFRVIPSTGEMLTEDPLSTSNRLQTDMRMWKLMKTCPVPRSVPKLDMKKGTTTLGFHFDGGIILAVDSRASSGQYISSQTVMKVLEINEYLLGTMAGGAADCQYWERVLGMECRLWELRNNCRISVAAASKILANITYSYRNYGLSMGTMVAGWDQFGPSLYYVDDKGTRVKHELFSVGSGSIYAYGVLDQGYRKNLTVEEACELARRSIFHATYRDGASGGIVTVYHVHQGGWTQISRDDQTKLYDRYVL
The experiment in a line: Trypanosoma cruzi proteasome chymotrypsin-like activity (TcProtChymo) assay. Also: in the data most compounds retested in dose-response had high values. The class given is functional. Particulars: 9.37 µM.

The species entered for assay [8] is Homo sapiens. In words: To identify inhibition of the IFN signalling (Jak-Stat) pathway via expression of an eGFP reporter gene under the control of an IFN-stimulated response element (ISRE) containing MxA promoter. The class given is functional. The note with it: 30 µM. (In a reporter assay the amount or activity of a reporter protein is the signal.)
The target in assay [9] is T4, Tyrosyl-tRNA synthetase, putative (Trypanosoma cruzi (strain CL Brener)) (UniProt Q4DSP6).
T4 sequence (whole entry): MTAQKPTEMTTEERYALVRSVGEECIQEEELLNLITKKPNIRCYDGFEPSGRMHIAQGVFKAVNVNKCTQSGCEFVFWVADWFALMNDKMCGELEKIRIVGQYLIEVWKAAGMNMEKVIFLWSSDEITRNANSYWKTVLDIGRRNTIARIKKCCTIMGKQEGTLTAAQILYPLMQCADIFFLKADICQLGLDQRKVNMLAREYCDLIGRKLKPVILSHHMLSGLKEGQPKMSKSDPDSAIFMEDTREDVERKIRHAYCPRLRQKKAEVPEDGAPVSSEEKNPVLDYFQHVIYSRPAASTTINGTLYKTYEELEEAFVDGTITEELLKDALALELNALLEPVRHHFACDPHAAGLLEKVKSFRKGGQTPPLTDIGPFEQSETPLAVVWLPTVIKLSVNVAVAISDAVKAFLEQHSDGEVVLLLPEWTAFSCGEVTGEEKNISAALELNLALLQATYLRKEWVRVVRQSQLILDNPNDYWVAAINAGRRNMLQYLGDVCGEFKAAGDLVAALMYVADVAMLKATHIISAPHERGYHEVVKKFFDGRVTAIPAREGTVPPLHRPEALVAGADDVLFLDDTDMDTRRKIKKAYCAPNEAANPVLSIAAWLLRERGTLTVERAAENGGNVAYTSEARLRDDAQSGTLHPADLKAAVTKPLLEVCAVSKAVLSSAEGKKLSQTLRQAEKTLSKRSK
The experiment in a line: Trypanosoma cruzi tyrosyl tRNA synthetase (TcYRS) _High Tyrosine SOP. Also: in the data most compounds retested in dose-response had high values. The class given is functional. The note with it: 30 µM.

Assay [10] deals with T4, Tyrosyl-tRNA synthetase, putative (Trypanosoma cruzi (strain CL Brener)). In words: Trypanosoma cruzi tyrosyl tRNA synthetase (TcYRS) SOP. Type of assay: functional. The note with it: 30 µM.
The target in assay [11] is Chromo domain-containing protein 1 (Saccharomyces cerevisiae (strain ATCC 204508 / S288c) (Baker's yeast)) (UniProt P32657). In words: ScCHD-1 Enzyme Inhibition Assay. Also: in the data most compounds retested in dose-response had high values. The class given is functional. Particulars: 30 µM.
Sequence of Chromo domain-containing protein 1 (Saccharomyces cerevisiae (strain ATCC 204508 / S288c) (Baker's yeast)) (P32657 whole entry, the tested form may be a part): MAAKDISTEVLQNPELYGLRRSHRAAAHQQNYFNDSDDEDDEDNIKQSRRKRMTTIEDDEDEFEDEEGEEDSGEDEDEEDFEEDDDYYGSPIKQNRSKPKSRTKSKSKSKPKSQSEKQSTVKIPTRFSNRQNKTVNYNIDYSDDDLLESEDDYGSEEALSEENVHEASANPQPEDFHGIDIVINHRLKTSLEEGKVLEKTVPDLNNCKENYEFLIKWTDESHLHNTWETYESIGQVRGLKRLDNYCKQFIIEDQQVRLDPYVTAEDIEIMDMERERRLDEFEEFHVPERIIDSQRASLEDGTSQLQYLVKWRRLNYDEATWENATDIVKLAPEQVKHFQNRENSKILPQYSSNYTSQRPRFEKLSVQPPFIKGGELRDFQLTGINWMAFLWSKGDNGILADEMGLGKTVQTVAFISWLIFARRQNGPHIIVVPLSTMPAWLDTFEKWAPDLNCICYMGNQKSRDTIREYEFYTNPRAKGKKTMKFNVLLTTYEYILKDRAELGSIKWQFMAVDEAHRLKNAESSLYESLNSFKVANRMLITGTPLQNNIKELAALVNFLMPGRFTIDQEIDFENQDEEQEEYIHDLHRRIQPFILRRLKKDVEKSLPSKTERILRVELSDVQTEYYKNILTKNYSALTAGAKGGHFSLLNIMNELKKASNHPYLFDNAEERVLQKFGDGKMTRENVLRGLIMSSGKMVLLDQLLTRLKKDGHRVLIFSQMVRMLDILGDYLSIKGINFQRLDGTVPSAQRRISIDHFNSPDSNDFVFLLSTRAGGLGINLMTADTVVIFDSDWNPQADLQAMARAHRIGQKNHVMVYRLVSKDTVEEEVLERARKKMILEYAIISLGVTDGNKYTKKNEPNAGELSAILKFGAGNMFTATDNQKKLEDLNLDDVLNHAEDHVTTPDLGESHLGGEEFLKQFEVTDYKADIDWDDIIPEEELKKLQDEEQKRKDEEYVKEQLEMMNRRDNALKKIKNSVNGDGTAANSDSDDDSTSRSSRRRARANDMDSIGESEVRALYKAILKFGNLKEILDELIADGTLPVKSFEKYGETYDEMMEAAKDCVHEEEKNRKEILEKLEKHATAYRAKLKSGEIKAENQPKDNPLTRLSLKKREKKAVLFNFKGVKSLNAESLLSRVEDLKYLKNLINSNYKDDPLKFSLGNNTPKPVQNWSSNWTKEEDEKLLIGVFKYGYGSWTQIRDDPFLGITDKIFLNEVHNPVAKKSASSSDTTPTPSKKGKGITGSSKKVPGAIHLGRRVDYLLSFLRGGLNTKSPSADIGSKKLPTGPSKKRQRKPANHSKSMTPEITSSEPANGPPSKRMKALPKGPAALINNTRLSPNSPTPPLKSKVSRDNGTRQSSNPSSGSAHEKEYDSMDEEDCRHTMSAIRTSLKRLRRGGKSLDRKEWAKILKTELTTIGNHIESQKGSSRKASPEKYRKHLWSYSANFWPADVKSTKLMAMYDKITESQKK

Structures are written as SMILES. For some assays here: Measured potencies and affinities stand elsewhere.

Sequence of Protein translocase subunit SecA (Escherichia coli (strain K12)) (P10408 whole entry): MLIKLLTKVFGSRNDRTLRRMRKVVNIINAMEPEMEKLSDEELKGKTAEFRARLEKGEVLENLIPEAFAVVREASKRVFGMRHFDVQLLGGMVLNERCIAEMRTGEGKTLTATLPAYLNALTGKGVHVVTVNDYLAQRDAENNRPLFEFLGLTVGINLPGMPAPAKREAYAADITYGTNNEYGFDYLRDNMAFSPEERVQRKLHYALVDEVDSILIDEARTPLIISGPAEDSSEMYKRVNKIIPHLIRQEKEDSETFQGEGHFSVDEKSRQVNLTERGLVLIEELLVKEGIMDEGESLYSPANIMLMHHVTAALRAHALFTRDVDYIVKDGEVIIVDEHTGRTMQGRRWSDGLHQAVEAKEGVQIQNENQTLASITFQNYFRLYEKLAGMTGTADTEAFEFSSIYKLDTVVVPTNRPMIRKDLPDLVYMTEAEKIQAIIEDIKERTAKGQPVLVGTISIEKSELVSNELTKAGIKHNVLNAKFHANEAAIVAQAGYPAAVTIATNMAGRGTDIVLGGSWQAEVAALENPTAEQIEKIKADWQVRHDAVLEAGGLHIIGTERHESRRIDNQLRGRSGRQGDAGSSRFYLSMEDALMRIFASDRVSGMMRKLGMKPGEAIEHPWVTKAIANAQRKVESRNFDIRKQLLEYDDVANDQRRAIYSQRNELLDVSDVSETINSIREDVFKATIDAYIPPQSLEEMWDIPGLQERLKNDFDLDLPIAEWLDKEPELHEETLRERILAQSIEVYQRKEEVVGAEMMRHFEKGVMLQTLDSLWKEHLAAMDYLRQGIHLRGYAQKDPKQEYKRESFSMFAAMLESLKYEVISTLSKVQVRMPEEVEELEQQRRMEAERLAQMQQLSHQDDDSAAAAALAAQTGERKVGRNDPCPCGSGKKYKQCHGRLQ

Consider `O=C(CN1CCOC(Cn2cccn2)C1)NCCc1ccc(F)cc1` (stereo not given), for which the Percent Effect was -2.6% in assay [1]; 2.7% in assay [2]; -6.61% in assay [3]; -1.28% in assay [4]; -3.25% in assay [5]; -0.554% in assay [6]. The Percent Effect in assay [7] is 7.18%; in [8], 5.31%; in assay [9], -0.99%; in assay [10], 1.22%; in [11] it was 13.8%.
Take `O=C1CC[C@H]2[C@H](CCN2C(=O)C2CCCO2)N1CCN1CCCC1` (stereo not given in full): the Percent Effect was 1.49% in assay [1]; 1.33% in [2]; 6.35% in assay [3]; -1.83% in assay [4]; 0.393% in [5]; -3.7% in assay [6]. Besides, the Percent Effect is 10.7% in assay [7]; -5.66% in assay [8]; 2.12% in assay [9]; 0% in assay [10]; -4.01% in [11].
Consider `CN(C)C(=O)[C@H]1C[C@@H]2CN(S(=O)(=O)Cc3ccccc3)C[C@H]1O2`, for which the Percent Effect in [1] was -2.48%; in assay [2], 13.3%; in assay [3] it was 5.4%; in assay [4], -3.98%; in [5], -1.38%; in assay [6], 3.96%. Besides, the Percent Effect in assay [7] was 7.49%; in assay [8], -3.98%; in assay [9], 5.32%; in assay [10], 11.5%; in [11], -6.01%.
Regarding `CN(CCCc1cnn(C)c1)C(=O)C1COc2ccccc2C1` (stereo not given), the Percent Effect in [1] is 0.742%; in assay [2], 8.22%; in [3] it was 1.84%; in [4] it was -1.88%; in [5], -1.37%; in [6] it was 2.27%. Moreover, the Percent Effect in [7] was 20.6%; in assay [8], 9.33%; in assay [9], 2.15%; in [10], 17.5%; in assay [11], -14.2%.
In the case of `COCc1cc(NCCc2ccc(F)cc2)n2nccc2n1`, the Percent Effect was -5.32% in assay [1]; 0% in assay [2]; 14.1% in assay [3]; -6.47% in assay [4]; -0.196% in assay [5]; -2.27% in assay [6]. Besides, the Percent Effect in assay [7] was -0.887%; in assay [8], -6.7%; in [9], 1.07%; in assay [10], 5%; in assay [11], -5.83%.
With `Clc1ccccc1CN1CCc2nc(C3CCCCN3)ncc2C1` (stereo not given), the Percent Effect is -3.32% in [1]; -8% in assay [2]; 4.19% in [3]; 5.09% in assay [4]; 8.46% in assay [5]; -1.17% in [6]. Moreover, the Percent Effect is 5.55% in assay [7]; -13.2% in [8]; 5.32% in assay [9]; 3.85% in assay [10]; -2.09% in assay [11].
For `CN(CCNC(=O)NCc1ccncc1)C1CCCC1`, the Percent Effect is -0.694% in [1]; -5.41% in [2]; -4.53% in assay [3]; 1.79% in [4]; -3.3% in assay [5]; 0.401% in assay [6]. Moreover, the Percent Effect in assay [7] is -6.31%; in assay [8] it was 7.43%; in assay [9], 1.48%; in assay [10], -1.24%; in assay [11], 2.18%.
Consider `CC(NC(=O)NCc1ccc(Cl)cc1)c1ccccn1` (stereo not given), for which the Percent Effect in assay [1] was -1.55%; in assay [2] it was 1.27%; in [3] it was 3.12%; in assay [4] it was 3.62%; in assay [5], 5.23%; in assay [6], -6.24%. Moreover, the Percent Effect in assay [7] was 12%; in [8], 12.2%; in assay [9], 2.08%; in assay [10], 0%; in assay [11] it was -24.6%.
Take `O=C(O)C1(Cc2ccccc2Cl)CCN(c2ncccc2F)CC1`: the Percent Effect in assay [1] was -0.132%; in assay [2] it was 5.41%; in assay [3] it was -2.78%; in assay [4], 5.67%; in assay [5], 1.54%; in [6], 1.91%. Besides, the Percent Effect in assay [7] is 19.5%; in [8], 7.74%; in [9], 6.88%; in assay [10], 2.44%; in assay [11] it was -3.4%.
In the case of `c1cnn(CC2CN(CCc3ccncc3)CCO2)c1` (stereo not given), the Percent Effect was 1.49% in assay [1]; 13% in assay [2]; 1.87% in [3]; -13.5% in [4]; -2.06% in [5]; 0.632% in assay [6]. In addition, the Percent Effect is 6.22% in assay [7]; 32% in assay [8]; 4.76% in assay [9]; 21.2% in [10]; -16.1% in assay [11].
